# FECH block: human FECH heme synthesis enzyme inhibition; purified FECH, Ni-mesoporphyrin absorbance 550 nm; calls only at 10 µM (by protocol); 20,000 compounds, 3.3% hits;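 active means enzyme reaction rate more than 3 SD below the solvent-only control wells on the same plate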;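 further: lower slope than DMSO wells means FECH inhibition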
# Target sequence (P22830 whole entry, looked up): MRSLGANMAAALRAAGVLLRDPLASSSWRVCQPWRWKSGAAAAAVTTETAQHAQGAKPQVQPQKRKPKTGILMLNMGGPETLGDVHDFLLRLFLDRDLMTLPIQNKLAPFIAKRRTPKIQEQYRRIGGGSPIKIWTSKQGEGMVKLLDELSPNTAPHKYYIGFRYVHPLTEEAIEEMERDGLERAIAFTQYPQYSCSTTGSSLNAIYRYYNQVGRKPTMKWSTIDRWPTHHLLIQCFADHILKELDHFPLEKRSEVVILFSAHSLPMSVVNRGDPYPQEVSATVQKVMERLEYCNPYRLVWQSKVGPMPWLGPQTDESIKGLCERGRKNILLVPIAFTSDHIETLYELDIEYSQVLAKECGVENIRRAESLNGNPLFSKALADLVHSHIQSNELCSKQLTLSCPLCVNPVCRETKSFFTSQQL
# Numbers without * were called inactive; i = inactive; + = active, no number. Shown is part of a subset that was picked to be rich in hits.
SMILES,FECH block
COc1ccccc1C(=O)Nc1ccccc1Sc1c(C)c(C)nc2ncnn12,i
Cc1cc(C)n2nc(CN(C(=O)c3cccc(Cl)c3)c3ccccc3)nc2n1,i
COc1ccc(CNS(=O)(=O)c2cc(N3C(=O)CCS3(=O)=O)ccc2OC)cc1,i
CCc1nc2nc(C)[nH]n2c(=O)c1NC(=O)Nc1ccc(OC)cc1,i
Cc1ccc(Cl)c(CN2CCC(Cc3nnc(CO)n3C)CC2)c1F,+
COc1c(F)cccc1C(=O)NCCc1nnc2n1CCNCC2,i
CC(=O)Nc1cc(NC(C)=O)cc(-c2nc(C)nn2-c2ccc(F)cc2)c1,i
Cc1ccccc1-c1noc(CNC(=O)C2CC(C(C)C)=NO2)n1 (stereo not given),i
Cc1ccc(CN2CCCN(CC(=O)Nc3ccc(F)cc3)S2(=O)=O)cc1,i
O=S(=O)(Cc1ccccc1)N1CCN(c2cc(-c3cccc(F)c3)ncn2)CC1,i
COCCNC(=O)C1(C)Cn2c(cc3ccsc32)C(=O)N1Cc1ccccc1 (stereo not given),i
CCCOc1ccc(C(=O)N2CC[C@H]3CC[C@@H](C2)N3)cc1Cl,i
CC(C)(C)c1ccc(-c2nc3nc(CN4CCN(c5ccc(F)cc5)CC4)cc(=O)n3[nH]2)cc1,i
CCOC(=O)CCc1c(C)nc2nc(CNc3cccc(Cl)c3)[nH]n2c1=O,+
Cc1cc(C)n2nc(CN(c3cccc(Cl)c3)S(=O)(=O)c3ccccc3)nc2n1,i
CCCNc1nc(Nc2ccc(OC)cc2)c2cnn(-c3ccccc3)c2n1,+
CCC(=O)Nc1ccccc1-c1nnc(SC(C)C(=O)Nc2cccc(C)c2C)[nH]c1=O (stereo not given),i
COc1ccc(-c2cc(C(=O)Nc3ccc(S(N)(=O)=O)cc3)no2)cc1,+
O=C(NC1CCCCC1)c1nc[nH]c1C(=O)NCC1CC1,i
CCCc1ccc(S(=O)(=O)NCc2nc3cccnc3n2Cc2ccccc2)cc1,+
CCCCOc1ccc(C(=O)N(CCC(=O)N2CCNCC2)CC2CCCO2)cc1 (stereo not given),i
CCCc1ccc(S(=O)(=O)NCc2nc3cccnc3n2C)cc1,+
CCN1CCN(c2nc(Nc3ccc(C)cc3)c3cnn(-c4ccccc4)c3n2)CC1,i
c1ccc(CNc2ncc(-c3nccn3CC3CCCCO3)cn2)cc1 (stereo not given),i
COc1cccc(-c2cc(N3CCN(S(=O)(=O)c4ccc(NC(C)=O)cc4)CC3)ncn2)c1,i
SMILES,FECH block
CCC(=O)Nc1cccc(C(=O)N2CCC(O)(c3ccccc3C)C2)c1 (stereo not given),i
O=c1cc(CNc2cccc(C(F)(F)F)c2)nc2nc(NCc3ccc(F)cc3)[nH]n12,i
O=C1CC(=O)Nc2cc(S(=O)(=O)N3CCN(c4ccc(F)cc4)CC3)ccc2N1,+
COc1ccc(OC)c(S(=O)(=O)N2CCN(Cc3nc4cccnc4n3-c3ccccc3)CC2)c1,i
CCc1[nH]ncc1C(=O)NCc1cccnc1N1CCN(c2ccccn2)CC1,i
COc1ccc(S(=O)(=O)Nc2cnc(N(CC(C)C)CC(C)C)c(C(=O)O)c2)cc1,+
CC(C)N(CCC(N)=O)C(=O)c1cc(C(F)(F)F)[nH]n1,i
C[C@@]1(O)CCN(C(=O)Cc2ccc(O)cc2)C[C@@H]1Cc1ccccc1,i
C=CCOc1c(Cl)cc(C(=O)NC(C)c2n[nH]c(=O)[nH]2)cc1Cl (stereo not given),i
CCCNC(=O)c1[nH]cnc1C(=O)NC1CCCCNC1=O (stereo not given),i
Cc1cc(C)cc(NS(=O)(=O)c2cc(C(=O)N3CCCCC3)cs2)c1,i
O=C(NCCc1c[nH]c2ccccc12)c1nc[nH]c1C(=O)NCc1ccccc1,+
COc1ccc(Nc2nc(N3CCCC3)nc3c2cnn3-c2ccccc2)cc1,+
Clc1ccc(Nc2nc(NCc3ccco3)nc3c2cnn3-c2ccccc2)cc1,i
Cc1ccccc1CNS(=O)(=O)c1cc(C(=O)N2CCCC2)cs1,i
Cc1ccccc1-c1cc(O)c2c(c1)CN(CCn1nccc1C)CCO2,i
O=C(C1CCCN(C2CCN(c3nc(CO)cs3)CC2)C1)N1CCOCC1 (stereo not given),i
COc1ccc(CNc2nc3nc(CNc4ccccc4)cc(=O)n3[nH]2)cc1,i
COc1ccc(NC(=O)CN2CCCN(Cc3ccc(C)cc3)S2(=O)=O)cc1,i
Cc1ccccc1NCc1nc2nc3c(c(=O)n2[nH]1)CCC3,+
O=C(NCCc1cnc[nH]1)c1ccc(CN2C(=O)CCn3nccc32)cc1,i
Cc1cc(Nc2ccccc2)nc(Nc2ccc(NC(=O)c3ccc(-c4ccccc4)cc3)cc2)n1,i
Cc1ccccc1C1CCN(CCNC2CCN(S(C)(=O)=O)CC2)C1 (stereo not given),i
CCc1cc(Sc2ccccc2NC(=O)C2CC(=O)N(c3ccc(C)cc3)C2)n2ncnc2n1 (stereo not given),i
O=C(O)c1ccccc1C1CCN(Cc2noc(-c3ccccc3)n2)C1 (stereo not given),i
COc1ccc(C(=O)Nc2cc(C)nn2-c2ncnc3c2cnn3-c2ccc(F)cc2)cc1OC,i
Cc1cccc(N(Cc2nc3nc(C)cc(C)n3n2)C(=O)c2cccc([N+](=O)[O-])c2)c1,i
O=C(Nc1nc2n(n1)C(c1ccccc1Cl)C=C(c1ccccc1)N2)c1ccccc1 (stereo not given),i
Cc1ccsc1CN(CCN(C)C)C(=O)c1ncccc1O,i
